Changes are numbered by the printed parent chain.

Common to all, as to experiment: HT-SELEX; high values mean tight binding
Details in all cases: protein: recombinant; vector His6-GST; dsDNA, one strand shown

The target in one test is T1, SALL4 ZFC4 WT (HT-SELEX) (Mus musculus, UniProt Q8BX22 870-940).
T1 sequence: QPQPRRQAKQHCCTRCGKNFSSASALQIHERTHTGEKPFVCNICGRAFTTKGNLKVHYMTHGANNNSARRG
A digest of the protocol:
(§1)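 Recombinant mouse SALL4 zinc finger cluster 4 (residues 870–940, 1 µg), purified, was mixed with library DNA (1.5 µg in the first cycle, 200 ng thereafter) in 100 µl of buffer containing 10 mM Tris–HCl pH 7.5, 50 mM NaCl, poly(dI-dC) and DTT, and left for 10 min at room temperature. Complexes were captured on Ni2+ beads, washed, amplified by PCR and reselected for up to 6 cycles in triplicate, after which MiSeq sequencing and a 6-mer scan followed. Binding signal is the read fraction of each canonical k-mer, given as fold change relative to the starting random library.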

The target of test [1] is T2, SALL4 ZFC4 R900W (HT-SELEX) (Mus musculus, UniProt Q8BX22 870-940, R900W).
T2 sequence: T1 sequence with R31W
A digest of the protocol: as §1

In test [2] the target is T3, SALL4 ZFC4 G921D (HT-SELEX) (Mus musculus, UniProt Q8BX22 870-940, G921D).
T3 sequence: T1 sequence with G52D
A digest of the protocol:
as §1

TGACCA: the binding signal with SALL4 ZFC4 WT (HT-SELEX) was 0.72 ± 0.0319 fold-change vs cycle 0; in test [1], 0.823 ± 0.0121 fold-change vs cycle 0; in test [2], 0.899 ± 0.0281 fold-change vs cycle 0.

For the sequence AGTAGA, the binding signal with SALL4 ZFC4 WT (HT-SELEX) worked out at 1.33 ± 0.0604 fold-change vs cycle 0; in test [1], 1.54 ± 0.0844 fold-change vs cycle 0; in test [2], 1.41 ± 0.124 fold-change vs cycle 0.

On to CCACAC, for which the binding signal with SALL4 ZFC4 WT (HT-SELEX) was 0.35 ± 0.0241 fold-change vs cycle 0; in test [1], 0.414 ± 0.0369 fold-change vs cycle 0; in test [2] it was 0.516 ± 0.0626 fold-change vs cycle 0.

ACCAAC: the binding signal came out at 0.731 ± 0.0183 fold-change vs cycle 0 in the test with SALL4 ZFC4 WT (HT-SELEX), 0.8162 ± 0.00324 fold-change vs cycle 0 in test [1] and 0.883 ± 0.0212 fold-change vs cycle 0 in test [2].

For the sequence ATGCCA, the values for the binding signal (with SALL4 ZFC4 WT (HT-SELEX); in test [1]; in test [2]) were 0.517 ± 0.0281 fold-change vs cycle 0, 0.565 ± 0.0177 fold-change vs cycle 0 and 0.695 ± 0.0326 fold-change vs cycle 0, respectively.

For GAACGA, the binding signal came to 0.753 ± 0.0422 fold-change vs cycle 0 in the test with SALL4 ZFC4 WT (HT-SELEX), 0.856 ± 0.0556 fold-change vs cycle 0 in test [1] and 0.9 ± 0.0297 fold-change vs cycle 0 in test [2].

For AGCATC, the binding signal with SALL4 ZFC4 WT (HT-SELEX) came out at 0.703 ± 0.0384 fold-change vs cycle 0; in test [1] it was 0.804 ± 0.0378 fold-change vs cycle 0; in test [2], 0.887 ± 0.0448 fold-change vs cycle 0.

For the sequence AAAGAC, the binding signal with SALL4 ZFC4 WT (HT-SELEX) turned out to be 1.11 ± 0.0498 fold-change vs cycle 0; in test [1], 1.29 ± 0.0526 fold-change vs cycle 0; in test [2], 1.26 ± 0.0352 fold-change vs cycle 0.

Turning to AGCCAA, the binding signal with SALL4 ZFC4 WT (HT-SELEX) amounted to 0.49 ± 0.0194 fold-change vs cycle 0; in test [1], 0.55 ± 0.00629 fold-change vs cycle 0; in test [2], 0.698 ± 0.0739 fold-change vs cycle 0.

As for AGCGAG, the binding signal with SALL4 ZFC4 WT (HT-SELEX) was 0.337 ± 0.0112 fold-change vs cycle 0; in test [1], 0.393 ± 0.0228 fold-change vs cycle 0; in test [2], 0.519 ± 0.0797 fold-change vs cycle 0.

As to CAATGG, the binding signal worked out at 0.767 ± 0.067 fold-change vs cycle 0 in the test with SALL4 ZFC4 WT (HT-SELEX), 0.849 ± 0.0267 fold-change vs cycle 0 in test [1] and 0.923 ± 0.0362 fold-change vs cycle 0 in test [2].

Regarding ATAACG, the binding signal in the test with SALL4 ZFC4 WT (HT-SELEX) was 1.39 ± 0.0783 fold-change vs cycle 0; in test [1], 1.3 ± 0.0579 fold-change vs cycle 0; in test [2], 1.23 ± 0.0819 fold-change vs cycle 0.

For CTCTGC, the binding signal in the test with SALL4 ZFC4 WT (HT-SELEX) amounted to 0.35 ± 0.0408 fold-change vs cycle 0; in test [1] it was 0.396 ± 0.021 fold-change vs cycle 0; in test [2], 0.522 ± 0.0742 fold-change vs cycle 0.

Turning to ATAGAA, the binding signal with SALL4 ZFC4 WT (HT-SELEX) turned out to be 2.33 ± 0.17 fold-change vs cycle 0; in test [1], 2.13 ± 0.133 fold-change vs cycle 0; in test [2], 1.83 ± 0.226 fold-change vs cycle 0.

Consider AGATTC, for which the binding signal with SALL4 ZFC4 WT (HT-SELEX) came out at 1.34 ± 0.0579 fold-change vs cycle 0; in test [1], 1.42 ± 0.0466 fold-change vs cycle 0; in test [2], 1.39 ± 0.0922 fold-change vs cycle 0.

For the sequence CACGTG, the binding signal turned out to be 0.391 ± 0.0518 fold-change vs cycle 0 with SALL4 ZFC4 WT (HT-SELEX), 0.459 ± 0.0227 fold-change vs cycle 0 in test [1] and 0.562 ± 0.0574 fold-change vs cycle 0 in test [2].

For the sequence ACCTCG, the figures for the binding signal (with SALL4 ZFC4 WT (HT-SELEX); in test [1]; in test [2]) were 0.423 ± 0.0256 fold-change vs cycle 0, 0.498 ± 0.00774 fold-change vs cycle 0 and 0.604 ± 0.0431 fold-change vs cycle 0, respectively.

Consider CAGAGG, for which the binding signal came to 0.463 ± 0.0456 fold-change vs cycle 0 with SALL4 ZFC4 WT (HT-SELEX), 0.548 ± 0.0393 fold-change vs cycle 0 in test [1] and 0.65 ± 0.0673 fold-change vs cycle 0 in test [2].

On to CGCAAA, for which the binding signal with SALL4 ZFC4 WT (HT-SELEX) was found to be 0.335 ± 0.00942 fold-change vs cycle 0; in test [1], 0.376 ± 0.0263 fold-change vs cycle 0; in test [2] it was 0.498 ± 0.0731 fold-change vs cycle 0.

On to GGACCA, for which the binding signal was found to be 0.389 ± 0.0179 fold-change vs cycle 0 in the test with SALL4 ZFC4 WT (HT-SELEX), 0.466 ± 0.011 fold-change vs cycle 0 in test [1] and 0.557 ± 0.0733 fold-change vs cycle 0 in test [2].

On to CGTTAA, for which the results for the binding signal (with SALL4 ZFC4 WT (HT-SELEX); in test [1]; in test [2]) were 1.13 ± 0.0737 fold-change vs cycle 0, 1.25 ± 0.0783 fold-change vs cycle 0 and 1.17 ± 0.0825 fold-change vs cycle 0, respectively.

For the sequence ATCACC, the figures for the binding signal (with SALL4 ZFC4 WT (HT-SELEX); in test [1]; in test [2]) were 0.917 ± 0.0379 fold-change vs cycle 0, 0.988 ± 0.0223 fold-change vs cycle 0 and 1.06 ± 0.0273 fold-change vs cycle 0, respectively.

On to ACAGCA, for which the binding signal in the test with SALL4 ZFC4 WT (HT-SELEX) came out at 0.623 ± 0.0211 fold-change vs cycle 0; in test [1], 0.694 ± 0.0191 fold-change vs cycle 0; in test [2], 0.793 ± 0.0143 fold-change vs cycle 0.

Take AGCAAA: the results for the binding signal (with SALL4 ZFC4 WT (HT-SELEX); in test [1]; in test [2]) were 0.996 ± 0.0354 fold-change vs cycle 0, 1.04 ± 0.0692 fold-change vs cycle 0 and 1.07 ± 0.0335 fold-change vs cycle 0, respectively.

On to CATTCA, for which the results for the binding signal (with SALL4 ZFC4 WT (HT-SELEX); in test [1]; in test [2]) were 1.32 ± 0.0575 fold-change vs cycle 0, 1.48 ± 0.0487 fold-change vs cycle 0 and 1.41 ± 0.0654 fold-change vs cycle 0, respectively.

Turning to ATGCTC, the results for the binding signal (with SALL4 ZFC4 WT (HT-SELEX); in test [1]; in test [2]) were 0.663 ± 0.0343 fold-change vs cycle 0, 0.754 ± 0.0376 fold-change vs cycle 0 and 0.845 ± 0.0337 fold-change vs cycle 0, respectively.

For CTACAA, the binding signal in the test with SALL4 ZFC4 WT (HT-SELEX) is 1.17 ± 0.0183 fold-change vs cycle 0; in test [1], 1.29 ± 0.0465 fold-change vs cycle 0; in test [2], 1.24 ± 0.0556 fold-change vs cycle 0.

With AATAAG, the binding signal stood at 2.35 ± 0.133 fold-change vs cycle 0 with SALL4 ZFC4 WT (HT-SELEX), 2.15 ± 0.175 fold-change vs cycle 0 in test [1] and 1.86 ± 0.227 fold-change vs cycle 0 in test [2].

For the sequence CTGCAA, the results for the binding signal (with SALL4 ZFC4 WT (HT-SELEX); in test [1]; in test [2]) were 0.58 ± 0.0126 fold-change vs cycle 0, 0.651 ± 0.015 fold-change vs cycle 0 and 0.729 ± 0.0483 fold-change vs cycle 0, respectively.

On to ATCCGG, for which the figures for the binding signal (with SALL4 ZFC4 WT (HT-SELEX); in test [1]; in test [2]) were 0.352 ± 0.0195 fold-change vs cycle 0, 0.41 ± 0.0188 fold-change vs cycle 0 and 0.52 ± 0.0559 fold-change vs cycle 0, respectively.

Values taken from publication PMC9838217, “Structure of SALL4 zinc finger domain reveals link between AT-rich DNA binding and Okihiro syndrome”.
